Hits are enriched below; roughly 12% of the tested compounds scored in any of these assays.
Sfp PPTase inh: blocks B. subtilis Sfp PPTase activity; Q9F4F7; Biochemical Sfp PPTase activity, qHTS; Potency, µM, inactives show largest response in the series, negative = inhibition, hits mostly inhibitors; 310,000 tested, 3.5% active;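 further: the enzyme is Sfp with the accession as filed and its product quenches rhodamine fluorescence; 0% = enzyme reaction without inhibitor and -100% = no enzyme wells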
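After 15 min at room temperature with compound, 15 nM Sfp received 5 uM rhodamine-CoA plus 12.5 uM BHQ-2-ybbR (50 mM Hepes pH 7.6, 10 mM MgCl2). Rate came from the fluorescence difference over 30 min, ex 525/em 598 nm.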
HP1b binding inh: HP1-beta chromodomain-methylated histone interaction inhibition; AID 540317; 390,000 tested, 0.56% active; Potency, µM (series often up to 114 µM), for the others: at the top dose activity change, negative = inhibition, hits mostly inhibitors; AlphaScreen HP1-beta / biotin-H3K9me3 peptide binding; further: nearly all actives have a fitted effect of over 70% in size
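Compound inhibition of the preformed complex between 50 nM HP1-beta and 50 nM biotinylated H3K9me3 peptide was read by AlphaScreen. Buffer was PBS pH 7.4 with 0.01% Tween-20. Incubations ran 30 min at room temperature, with 10 ug/mL donor/acceptor beads.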
G9a inh: inhibitors of human histone lysine methyltransferase G9a | Potency, µM (top dose mostly 102 µM), inactives show top-dose activity, negative = inhibition, actives largely listed as inhibitors | G9a H3K9 monomethylation, AlphaScreen, 2 h | 350,000 tested, 8.8% active; further: on the % scale 0 is the no-effect control and ±100 the full control effect; nearly all actives have a fitted effect of over 75% in size
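Enzyme 20 nM + cpd, 15 min RT; add b-H3K9 pep 500 nM / SAM 20 uM; 2 h RT; anti-H3K9me1 Ab 0.5 ug/mL + SA donor / anti-rabbit acceptor beads 20 ug/mL each, 10 min; AlphaScreen read.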
BAZ2B block: blocks human BAZ2B | Q9UIF8 | AlphaScreen BAZ2B-H3K14Ac peptide displacement | Potency, µM (series often up to 114 µM), without a hit: at the highest dose activity change, negative = inhibition, most hits filed as inhibitors | 360,000 tested, 4.4% active | AID 504333; further: on the % scale 0 is the no-effect control and ±100 the full control effect; nearly all actives have a fitted effect of over 60% in size
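AlphaScreen displacement: compounds (up to 110uM) incubated 30 min at room temperature with a preformed 50 nM BAZ2B/50 nM biotinylated H3K14Ac peptide complex in PBS pH 7.4 with Tween-20. Donor and acceptor beads at 10 ug/mL final added, 20 min light-protected before reading.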
JMJD2A Tudor inh: inhibitors of human JMJD2A Tudor domain. AID 504339. O75164. Potency, µM (top dose mostly 114 µM), without a hit: top-dose activity change, negative = inhibition, actives largely listed as inhibitors. 390,000 tested, 4.4% active. AlphaScreen JMJD2A-Tudor / H3K4me3 peptide binding; further: on the % scale 0 is the no-effect control and ±100 the full control effect; nearly all actives have a fitted effect of over 50% in size
Target sequence (O75164 whole entry, looked up, the tested form may be a part): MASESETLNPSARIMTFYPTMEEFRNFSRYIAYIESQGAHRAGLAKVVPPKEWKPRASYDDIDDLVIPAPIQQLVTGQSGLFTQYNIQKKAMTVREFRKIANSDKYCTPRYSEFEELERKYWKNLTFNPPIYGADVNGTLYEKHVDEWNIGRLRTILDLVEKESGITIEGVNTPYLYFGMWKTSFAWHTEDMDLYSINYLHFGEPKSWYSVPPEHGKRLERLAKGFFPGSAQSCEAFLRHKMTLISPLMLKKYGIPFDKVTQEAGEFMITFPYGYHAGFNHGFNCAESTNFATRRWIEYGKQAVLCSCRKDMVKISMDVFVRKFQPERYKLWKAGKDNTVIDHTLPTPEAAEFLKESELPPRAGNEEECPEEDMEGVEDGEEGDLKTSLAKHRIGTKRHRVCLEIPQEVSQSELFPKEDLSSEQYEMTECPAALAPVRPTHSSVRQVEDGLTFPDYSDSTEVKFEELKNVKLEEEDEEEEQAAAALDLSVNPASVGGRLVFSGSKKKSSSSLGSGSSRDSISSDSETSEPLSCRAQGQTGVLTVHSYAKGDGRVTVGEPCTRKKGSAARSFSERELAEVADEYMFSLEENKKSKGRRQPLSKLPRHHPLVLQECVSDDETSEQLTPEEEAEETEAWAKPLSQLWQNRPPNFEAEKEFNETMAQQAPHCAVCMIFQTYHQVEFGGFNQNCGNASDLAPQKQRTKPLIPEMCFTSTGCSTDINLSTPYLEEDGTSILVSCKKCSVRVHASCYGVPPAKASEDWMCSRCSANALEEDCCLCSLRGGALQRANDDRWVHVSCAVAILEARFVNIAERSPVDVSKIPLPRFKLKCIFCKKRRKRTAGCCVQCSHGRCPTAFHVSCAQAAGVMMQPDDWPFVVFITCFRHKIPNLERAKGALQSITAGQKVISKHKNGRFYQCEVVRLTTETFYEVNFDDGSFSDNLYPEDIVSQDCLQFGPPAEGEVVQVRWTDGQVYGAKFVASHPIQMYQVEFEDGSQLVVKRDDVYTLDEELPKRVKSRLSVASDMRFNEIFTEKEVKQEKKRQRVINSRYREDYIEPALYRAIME
L3MBTL1 inh: blocks human L3MBTL1 | AID 485360 | Potency, µM (doses to about 57.1 µM), without a hit: at the highest dose activity, negative = inhibition, usual class: inhibitors | AlphaScreen L3MBTL1–H3K9me1 peptide binding | 230,000 tested, 0.66% active | Q9Y468; further: on the % scale 0 is the no-effect control and ±100 the full control effect; nearly all actives have a fitted effect of over 60% in size
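L3MBTL1 50 nM + b-AHA-H3(1-15)K9me1 75 nM, 30 min RT; compound added, 30 min RT; streptavidin donor/Ni-chelate acceptor beads 10 ug/mL each final, 30 min RT dark; AlphaScreen read.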
* marks the source's active call; other numbers are inactive results; ? = inconclusive; . = no result given; [ ] = dose if it differs, or a comment. The call rests on the fitted dose curve; in most records, active means well fitted curve in the direction sought with a large enough effect; inconclusive means small, poorly fitted or top-dose-only effect, or another doubt; inactive means no such curve, though single readings can be large; an effect the other way counts as inactive or inconclusive. Potency means the concentration at half of the fitted maximal effect.

SMILES	Sfp PPTase inh	HP1b binding inh	G9a inh	BAZ2B block	JMJD2A Tudor inh	L3MBTL1 inh
CCc1nc(C)cn1S(=O)(=O)c1cc(C)c(OC)cc1C	-4%	39%	50µM*	-3%	-3%	.
Cc1cccc(-n2c(-c3ccco3)nc3c(cnn3-c3ccccc3C)c2=O)c1	.	0%	?	.	?	.
CC(NCc1ccccc1)C1COc2ccccc2O1 (stereo not given)	-9%	-56%	32µM*	?	3.2µM*	.
COCCCN1C(=O)C(=O)/C(=C(/O)c2ccc3c(c2)OCCO3)C1c1ccc(C(=O)OC)cc1 (stereo not given)	-15%	-1%	-12%[59 µM]	-32%	?	0%
CC(C)SC1=NC(C)(C)C=C(/C=C/c2ccc(Cl)cc2Cl)N1	3%	-19%	45µM*	?	-31%	.
COc1ccccc1N1CCN(C2CCCN(S(=O)(=O)c3cccc(Cl)c3)C2)CC1 (stereo not given)	-3%	-23%	?	?	?	.
C/C(=N\Nc1nc2ccccc2[nH]1)c1ccc(Cl)s1	-10%	-11%	20µM*	?	?	-9%
Cc1c(Cc2ccccc2)c(=O)n2c([nH]c3ccccc32)c1C#N	79µM*	64%	0%	-4%	-10%[11.4 µM]	0%
Nc1ncnc2c1cnn2C1CCCCC1	15%	75%	2%	0%	-10%	-1%
c1ccc(CN2CCN(c3ncccn3)CC2)cc1	-11%	-31%	25µM*	?	4.5µM*	10%
COc1ccccc1NC(=S)N(Cc1ccco1)Cc1cc2cc(C)cc(C)c2[nH]c1=O	11%	27%	-11%[59 µM]	-9%	-1%	-11%
Cc1cc2c(s1)c1cnn(Cc3c(F)ccc(F)c3Cl)c(=O)c1n2C	.	.	.	.	-29%	.
CN(C)CCN(C(=O)c1ccccc1Cl)c1nc2c(Cl)cccc2s1	-12%	?	10µM*	-65%	25µM*	-3%
O=C(N/N=C/c1ccc2ncccc2c1)c1ccco1	-2%	2%	14µM*	-16%	79µM*	2%
Cc1nn(C)c(=S)n1-c1ccc(Cl)cc1	2%	34%	.	-6%	-29%	-9%
COCCCNC(=O)c1cnn(-c2ccccc2Cl)c1C1CCN(C(=O)OC(C)(C)C)CC1	.	50%	-11%[59 µM]	10%[57.1 µM]	-17%	.
COc1ccc(C(=O)Oc2cccc3cccnc23)cc1[N+](=O)[O-]	-17%	18%	2%	14µM*	?	?
O=c1sc2ccccc2c(=O)n1Cc1ccccc1F	4%	143%	46%	65%	52%	73%
COc1nc(-c2cccc([N+](=O)[O-])c2)nc2ccccc12	13%	36%	-30%	-3%	11%	0%
N#CC1=C(N)n2c(s/c(=C\c3ccco3)c2=O)=C(C#N)C1c1ccco1 (stereo not given)	-86%	79µM*	?	?	56µM*	25µM*
CC1=C(C(=O)OCc2ccccc2)C(c2ccccc2[N+](=O)[O-])NC(=O)N1C (stereo not given)	-21%	20%	40µM*	-38%	-11%	.
CCOC(=O)c1ccc(NC(=O)CSc2nnc(-c3ccncc3)n2-c2ccccc2)cc1	.	29%	-16%[59 µM]	4%	-28%	.
C=CCSc1nc2c(c(=O)[nH]c(=O)n2C)n1Cc1ccc(C)cc1	-15%	-6%	14µM*	1%	-19%	-10%
Cc1nc2ccc(S(=O)(=O)CCC(=O)Nc3ccc(Cl)cc3)cc2s1	.	32%	-3%[59 µM]	-4%	2%	.
Cc1[nH]c2ccc(C(=O)N3CCN(c4ccccc4F)CC3)cc2c1C	.	?	?	?	89µM*	.
NC(=O)N/N=C/c1c(O)ccc2oc3c(c12)CCCC3	4%	27%	.	-15%	-12%	.

Compound activity as filed in PubChem.
